Our source for the Potency values is PubChem BioAssay (NCATS).

Inconclusive results are not listed. Active and inactive are the calls of the source. Calls follow the shape of the dose curve; as a rule, active = well fitted cell-killing curve with a large enough effect; inconclusive = small, poorly fitted or top-dose-only effect, or effect the other way; inactive = no such curve, though single readings can be large or run the other way. Peptide text beside a SMILES is read from it.
Potency is read from the fitted curve at half-maximal effect.

The assay can be described thus: Quantitative High-Throughput drug screen in 47 multiple myeloma cell lines against the NCATS MIPE library collection: INA6_PLB cell viability assay (AID 1918965; also: nearly all actives have a fitted effect of over 55% in size). Conditions: INA6 myeloma viability, CellTiter-Glo ATP luminescence, 48 h; series mostly up to 45.8 µM. From the text:
PI: Beverly A. Mock Ph.D.
Laboratory of Cancer Biology and Genetics,
Center for Cancer Research, National Cancer Institute,
National Institute of Health, Bethesda, Maryland
Drug resistance and disease progression are common in multiple myeloma (MM) patients, underscoring the need for new therapeutic combinations. […] We hypothesized that effective combinations would reduce MYC expression and enhance p16 activity. […] These preclinical data identify potentially useful drug combinations for evaluation in drug-resistant MM and reveal potential mechanisms of combined drug sensitivity.
Described herein is the primary MIPE qHTS used to cherrypick compounds. Validated compounds were then further tested for potential synergistic activiy.
[1] Peat TJ, Gaikwad SM, Dubois W, Gyabaah-Kessie N, Zhang S, Gorjifard S, Phyo Z, Andres M, Hughitt VK, Simpson RM, Miller MA, Girvin AT, Taylor A, Williams D, D'Antonio N, Zhang Y, Rajagopalan A, Flietner E, Wilson K, Zhang X, Shinn P, Klumpp-Thomas C, McKnight C, Itkin Z, Chen L, Kazandijian D, Zhang J, Michalowski AM, Simmons JK, Keats J, Thomas CJ, Mock BA. Drug combinations identified by high-throughput screening promote cell cycle transition and upregulate Smad pathways in myeloma. Cancer Lett. 2023 Aug 1;568:216284. doi: 10.1016/j.canlet.2023.216284. Epub 2023 Jun 24. PMID: 37356470; PMCID: PMC10408729.
SEQUENCE No. (e.g., 1, 2, 3, etc.); […] (e.g., Cells, Incubation, Reagent, etc.); VALUE and DESCRIPTION.
1; Cells; 5 uL; white, solid bottom 1536-well Greiner assay plate.
2; Compounds; 23 nL; Kalypsis pin tool (Wako USA) equipped with a 1536-well pin head to transfer to the assay plates.
3; Incubation; 48 hours; 37C incubation.
4; Reagent;5uL; CellTiter Glo (Promega).
5; Detector; 425V; Luminescence; Viewlux PerkinElmer.
NOTES (numbers refer to Sequence numbers above)
1. The cell-based screening methods employed in this study were like those previously published. Briefly, the corresponding myeloma cell lines were screened in 1,536-well plates with 500 cells, 5-uL per well for inhibition of cell viability (assessed by measuring ATP levels with CellTiterGlo).
2. NCATS MIPE 4.0 library of approved and investigational drugs were added using the Kalypsis pin tool. Wells treated with DMSO only for 100% viability and media only wells for 0% viability were used as controls.
3. The assay plates were covered and incubated for 48 hours in a 37C, 5% CO2 incubator with controlled humidity.
4. After 48 hours, CellTilter-GloTM luminescent substrate mix (Promega) reagent was added to the assay plate and plates we incubated for 5 min at room temperature.
5. Signal was measured as median relative luminescence units on a ViewLux (PerkinElmer) multiplate reader.
[1] Heske CM, Davis MI, Baumgart JT, Wilson K, Gormally MV, Chen L, Zhang X, Ceribelli M, Duveau DY, Guha R, Ferrer M, Arnaldez FI, Ji J, Tran HL, Zhang Y, Mendoza A, Helman LJ, Thomas CJ. Matrix Screen Identifies Synergistic Combination of PARP Inhibitors and Nicotinamide Phosphoribosyltransferase (NAMPT) Inhibitors in Ewing Sarcoma. Clin Cancer Res. 2017 Dec 1;23(23):7301-7311. doi: 10.1158/1078-0432.CCR-17-1121. Epub 2017 Sep 12. PMID: 28899971; PMCID: PMC6636827.
(Cellular ATP, detected with luciferase, serves as a proxy for viable cell number.)
In the case of `CC1Cc2ccccc2N1NC(=O)c1ccc(Cl)c(S(N)(=O)=O)c1` (stereo not given), the Potency result is “inactive”.

Take `O=C(O)CCNC(=O)c1ccc(N=Nc2ccc(O)c(C(=O)O)c2)cc1`: the Potency entry was “inactive”.

On to `CCN(CC)C(=S)SSC(=S)N(CC)CC`, for which the Potency was 0.001 µM (active).

Turning to `O=C(O)c1cccnc1Nc1cccc(C(F)(F)F)c1`, the Potency entry is “inactive”.

Regarding `Nc1ccc(S(N)(=O)=O)cc1`, the Potency entry was “inactive”.

With `Clc1ccc(C(Cn2ccnc2)OCc2ccsc2Cl)c(Cl)c1` (stereo not given), the Potency was 26.4 µM (active).

For `COc1cc(Nc2c(C#N)cnc3cc(OCCCN4CCN(C)CC4)c(OC)cc23)c(Cl)cc1Cl`, the Potency is 0.418 µM (active).

`CN(C)C(=O)[C@H](O)[C@H](Cc1ccccc1)NC(=O)c1cc2cc(Cl)ccc2[nH]1`: the Potency is 0.833 µM (active).

Regarding `Oc1ccc(-c2nc(-c3ccc(F)cc3)c(-c3ccncc3)[nH]2)cc1`, the Potency was 14.8 µM (active).

Regarding `CC1=C(C(=O)O)N2C(=O)[C@@H](NC(=O)[C@H](N)C3=CCC=CC3)[C@H]2SC1`, the Potency entry was “inactive”.

Regarding `CN(C)C(=O)COC(=O)Cc1ccc(OC(=O)c2ccc(N=C(N)N)cc2)cc1`, the Potency is 1.48 µM (active).

Consider `Cc1ccc(C)c(OCCCC(C)(C)C(=O)O)c1`, for which the Potency was 20.9 µM (active).

With `O=C1c2ccccc2-c2n[nH]c3cccc1c23`, the Potency is 20.9 µM (active).

Take `COC1=C(OC)C(=O)C(CCCCCCCCCCO)=C(C)C1=O`: the Potency was 18.7 µM (active).

As to `Nc1ncn([C@H]2C[C@H](O)[C@@H](CO)O2)c(=O)n1`, the Potency was 0.0235 µM (active).

`CCOC(=O)C(C)Oc1cccc2c(=O)n(CC(=O)Nc3ccc4c(c3)OCCO4)ccc12` (stereo not given): the Potency result was “inactive”.

`CC(=O)NC[C@H]1CN(c2ccc(N3CCOCC3)c(F)c2)C(=O)O1`: the Potency result is “inactive”.

Turning to `C[C@H](Cc1ccc(O)c(O)c1)[C@@H](C)Cc1ccc(O)c(O)c1`, the Potency was 9.35 µM (active).

Take `COCCCOc1ccnc(CS(=O)c2nc3ccccc3[nH]2)c1C` (stereo not given): the Potency entry was “inactive”.

Take `O=C(CCc1ccc(O)cc1)c1c(O)cc(O)cc1O`: the Potency was 0.418 µM (active).

Regarding `CCC1=C(C)CN(C(=O)NCCc2ccc(S(=O)(=O)NC(=O)NC3CCC(C)CC3)cc2)C1=O` (stereo not given), the Potency entry was “inactive”.

On to `CN(C)CCc1c[nH]c2ccc(Cn3cncn3)cc12`, for which the Potency was 1.66 µM (active).

As for `CCCCC(CC)COC(=O)C(C#N)=C(c1ccccc1)c1ccccc1` (stereo not given), the Potency is 9.35 µM (active).

Regarding `CN(C)[C@@H](CCOc1cccc2ccccc12)c1ccccc1`, the Potency was 18.7 µM (active).

For the molecule `COCCCN1CCC(NC(=O)c2cc(Cl)c(N)c3c2OCC3)CC1`, the Potency is 18.7 µM (active).

Take `Nc1nc(Cl)nc2c1ncn2[C@H]1C[C@H](O)[C@@H](CO)O1`: the Potency was 0.935 µM (active).

With `CCCOc1ccc2nc(NC(=O)OC)[nH]c2c1`, the Potency was 0.0105 µM (active).

For `C=CCc1cc(OC)c(O)c(C(=O)NCCO)c1`, the Potency result was “inactive”.

For `Cc1cc(C2CCCCC2)n(O)c(=O)c1`, the Potency is 6.62 µM (active).

On to `COC(=O)[C@H](Cc1ccccc1)NC(=O)[C@@H](N)CC(=O)O` (H-Asp-Phe-OMe), for which the Potency entry was “inactive”.

As for `Oc1ccc2ccccc2c1SSc1c(O)ccc2ccccc12`, the Potency is 5.9 µM (active).

Turning to `C[C@@H](N)C1CCC(C(=O)Nc2ccncc2)CC1` (stereo not given in full), the Potency is 18.7 µM (active).

Consider `COc1ccc2cc([C@H](C)C(=O)O)ccc2c1`, for which the Potency result was “inactive”.

On to `CCCCN(CCCC)CCC(O)c1cc2c(Cl)cc(Cl)cc2c2cc(C(F)(F)F)ccc12` (stereo not given), for which the Potency is 18.7 µM (active).

Consider `c1ccc2[nH]c(-c3cscn3)nc2c1`, for which the Potency result is “inactive”.

`O=C(NOCC1CC1)c1ccc(F)c(F)c1Nc1ccc(I)cc1Cl`: the Potency is 9.35 µM (active).

Regarding `NCCCCNCCCN`, the Potency was 11.8 µM (active).

Consider `CC(C)c1ccc2oc3nc(N)c(C(=O)O)cc3c(=O)c2c1`, for which the Potency entry was “inactive”.

In the case of `Cc1cc(O)c2c(c1)C(=O)c1cc(O)cc(O)c1C2=O`, the Potency entry was “inactive”.

In the case of `CC1(C)NC(=O)N(c2ccc([N+](=O)[O-])c(C(F)(F)F)c2)C1=O`, the Potency was 3.32 µM (active).
